Assay results from PubChem BioAssay.
Unmarked numbers belong to inactive results. The source made the active and inactive calls.

assay: fission yeast growth modulation, primary screen, strain 972, OD600, 24 h, no modulator (AID 1090);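 also: basal condition with compound alone and no growth modifier present; test concentration not given here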; details: S. pombe 972 growth, higher = more signal, called active from +8 up or from −8 down

Which z-score does the source give for COc1ccc([Si](C)(C)[C@H]2[C@H](CC(=O)N3CCC[C@H]3CO)O[C@@]3(C(=O)N(Cc4cccc(N5C(=O)COc6ccccc65)c4)c4ccccc43)[C@@H]2C)cc1 here?
Its z-score is -0.769.

With CC(=O)OC[C@H]1O[C@H](C#CCCCc2ccccc2)C=C[C@@H]1OC(C)=O as the compound, how does the z-score read?
The z-score was -19.5 (active).

Which z-score does the source give for CC(C)[C@H](NC(=O)OC(C)(C)C)[C@@H](O)CC(=O)OC(C)(C)C here?
The z-score was -0.379.

With COCCCNC(=O)[C@]1(CCC(=O)OC(C)(C)C)N=C(c2ccc(OCCCO)cc2)O[C@@H]1c1ccccc1N=[N+]=[N-] as the compound, how does the z-score read?
The z-score was -1.22.

For C[C@@H]1C=CCC(=O)OC[C@H](C)C(=O)N[C@@H](C)C(=O)OC1, which z-score is on record?
The z-score was 0.406.

Which z-score does the source give for COC(=O)[C@@]1(Cc2ccc(F)cc2)[C@H]2c3cc(C(=O)N(C)C)n(Cc4ccc(OC)c(OC)c4)c3C[C@H]2CN1C(=O)c1ccccc1 here?
The z-score was -0.636.

Which z-score does the source give for CCCCCN1CC=CC23O[C@@H]4C=CCOC(=O)[C@@H]4[C@H]2C(=O)N(CCCCCCO)[C@@H]3C1=O (stereo not given in full) here?
Its z-score is -0.183.

With COc1ccc(O[C@H]2C=C[C@@H](c3ccccc3)O[C@@H]2COC(=O)CCC(C)=NO[C@H](C)c2cn([C@@H]3COC[C@H]3O)nn2)cc1 as the compound, how does the z-score read?
The z-score was -0.757.

For C#C[C@@H]1Oc2ccccc2S(=O)(=O)N2CCC[C@H]12, which z-score is on record?
The z-score was 0.809.

With CC(C)(C)OC(=O)CC[C@]1(C(N)=O)COC(c2ccc(OCCCO)cc2)=N1 as the compound, how does the z-score read?
The z-score was -0.391.

With COc1ccc(O[C@H]2C=C[C@@H](c3ccccc3)O[C@@H]2COC(=O)CCC(C)=NOC[C@@H](C)[C@H](OCc2ccccc2)C(C)C)cc1 as the compound, how does the z-score read?
The z-score was 0.329.

Which z-score does the source give for Cc1ccc(F)cc1S(=O)(=O)N[C@@H]1CCN(Cc2ccc(CC(C)C)cc2)C1 here?
Its z-score is -21.4 (active).

For CCc1cc2c(nc1CC)CCN(CCC(C)=NOC(C)CN1CCCc3nc(C)c(C)cc31)C2 (stereo not given), which z-score is on record?
Its z-score is -1.74.

Which z-score does the source give for Cc1ccc(S(=O)(=O)N[C@@H]2COC(=O)[C@H](C)COC(=O)CC=C[C@H]2C)cc1 here?
The z-score was 1.05.

Which z-score does the source give for O=C1C[C@@H](O)[C@@H](O)[C@@H]2[C@@H]3C(=O)N(Cc4ccc5c(c4)OCO5)C(=O)[C@@H]3CC[C@@H]12 here?
The z-score was 0.481.

For CN1C(=O)[C@@]2(CCC(=O)OC(C)(C)C)N=C(c3ccc(OCCCO)cc3)O[C@H]2c2ccccc21, which z-score is on record?
Its z-score is -2.19.

For COCCOC(=O)N1C(=O)[C@@]2(c3cc(C#CC4(O)CCCCCC4)ccc31)[C@H](C(=O)N1CCN(c3ncccn3)CC1)[C@H]1C(=O)O[C@H](c3ccccc3)[C@H](c3ccccc3)N1[C@@H]2c1ccc(OCCO)cc1, which z-score is on record?
The z-score was 1.35.

Which z-score does the source give for CCOC(=O)[C@H](CC(C)C)NC(=O)CCC1CC(OC(=O)NCc2cccc3ccccc23)CC2(CCCC(COC(=O)NCCc3ccccc3OC)O2)O1 (stereo not given in full) here?
The z-score was -0.0584.

With COC(=O)[C@H](C)NC(=O)CCC1CC(OC(=O)NCc2cccc3ccccc23)CC2(CCCC(COC(=O)NCCc3ccc(Cl)cc3)O2)O1 (stereo not given in full) as the compound, how does the z-score read?
Its z-score is -0.253.

Which z-score does the source give for O[C@@H](Cc1ccccc1)[C@H]1C2C=CCCC(c3ccccc3)=C2CN1Cc1cccc(Cl)c1 (stereo not given in full) here?
The z-score was -3.65.

With O=C1[C@H]2[C@H]3[C@H](O)[C@H](O)CC(=NO[C@@H]4O[C@H](CO)[C@@H](O)[C@H](O)[C@H]4O)[C@@H]3CC[C@H]2C(=O)N1Cc1ccccc1 as the compound, how does the z-score read?
The z-score was -0.13.

With COCCOC(=O)N1C(=O)[C@@]2(c3cc(C#CCNC(N)=O)ccc31)[C@H](c1ccccc1OCCO)N1[C@H](c3ccccc3)[C@H](c3ccccc3)OC(=O)[C@H]1[C@@H]2C(=O)N1CCN(c2ncccn2)CC1 as the compound, how does the z-score read?
The z-score was 2.11.

With O=C1[C@H]2[C@H]3[C@H](O)[C@H](O)CC(=NO[C@@H]4O[C@H](CO)[C@@H](O)[C@H](O)[C@H]4O)[C@H]3CC[C@H]2C(=O)N1Cc1ccccc1 as the compound, how does the z-score read?
Its z-score is -0.468.

For CC(C)(C)N1C(=O)[C@H]2[C@H]3[C@H](O)[C@H](O)CC(=NO[C@@H]4O[C@H](CO)[C@@H](O)[C@H](O)[C@H]4O)[C@@H]3CC[C@H]2C1=O, which z-score is on record?
Its z-score is -0.113.

For O=C1[C@H]2[C@H]3[C@H](O)[C@H](O)CC(=NO[C@@H]4O[C@H](CO)[C@@H](O)[C@H](O)[C@H]4O)[C@H]3CC[C@H]2C(=O)N1C1CCCCC1, which z-score is on record?
The z-score was 0.506.

Which z-score does the source give for CC[C@@H](c1ccccc1)n1c(=O)n2n(c1=O)[C@H]1[C@H](O)[C@@H]3O[C@@H]3C(=NOCC(C)C)[C@H]1CC2 here?
The z-score was -0.0534.

Which z-score does the source give for CCCC[C@@H](O)C1=C(C)C[C@H]2C(=O)N(Cc3ccccc3)C(=O)[C@H]2[C@H]1CO here?
The z-score was -2.19.

With CC(C)=C1C(=O)C(c2ccccc2)=C2CN3C(=O)N(CCc4ccccc4)C(=O)[C@]3(Cc3ccc(F)cc3)[C@H]21 as the compound, how does the z-score read?
The z-score was -0.0353.

Which z-score does the source give for N#Cc1ccc(NN2C(C(O)c3cc(C(F)(F)F)cc(C(F)(F)F)c3)C=CC3C(=O)N(c4ccccc4)C(=O)C32)cc1 (stereo not given) here?
Its z-score is 0.817.

For [N-]=[N+]=NCc1ccccc1[C@@H]1OC(c2ccc(OCCCO)cc2)=N[C@]1(Cc1ccccc1)C(=O)N1CCOCC1, which z-score is on record?
The z-score was -0.42.

For CC(CCN1CCCCc2nc(C)c(C)cc21)=NOC(C)CN1CCCCc2nc(C)c(C)cc21 (stereo not given), which z-score is on record?
Its z-score is -1.49.

With O=C(NN=C1C[C@@H](O)[C@@H](O)[C@@H]2[C@@H]3C(=O)N(c4cccc(Oc5ccccc5)c4)C(=O)[C@@H]3CC[C@H]12)OCc1ccccc1 as the compound, how does the z-score read?
The z-score was -0.141.

With CCOC(=O)CCN1C(=O)[C@H]2[C@H]3[C@H](O)[C@H](O)CC(=O)[C@H]3CC[C@H]2C1=O as the compound, how does the z-score read?
Its z-score is -0.373.

For O=C1O[C@@H](c2ccccc2)[C@@H](c2ccccc2)N2[C@@H](c3ccc(OCCO)cc3)[C@]3(C(=O)Nc4ccc(C#CCCO)cc43)[C@@H](C(=O)N3CCCCCCC3)[C@H]12, which z-score is on record?
The z-score was -0.507.

For c1ccc(C2NCCc3c2[nH]c2ccccc32)cc1 (stereo not given), which z-score is on record?
Its z-score is -2.36.
